# Results reported in PubChem BioAssay.
# The source made the active and inactive calls. No rule for the calls is given here.
# Target: Pantothenate synthetase (Mycobacterium tuberculosis (strain ATCC 25618 / H37Rv)) (UniProt P9WIL5)
# Experiment: Coupled enzyme confirmation of inhibitors against recombinant Mtb PanC (AID 375);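 also: 0% = full reaction with vehicle and 100% = no enzyme background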
# Settings: coupled enzyme assay; at 10 µM, stronger effect = higher value
# Pantothenate synthetase (Mycobacterium tuberculosis (strain ATCC 25618 / H37Rv)), sequence (P9WIL5 whole entry, looked up): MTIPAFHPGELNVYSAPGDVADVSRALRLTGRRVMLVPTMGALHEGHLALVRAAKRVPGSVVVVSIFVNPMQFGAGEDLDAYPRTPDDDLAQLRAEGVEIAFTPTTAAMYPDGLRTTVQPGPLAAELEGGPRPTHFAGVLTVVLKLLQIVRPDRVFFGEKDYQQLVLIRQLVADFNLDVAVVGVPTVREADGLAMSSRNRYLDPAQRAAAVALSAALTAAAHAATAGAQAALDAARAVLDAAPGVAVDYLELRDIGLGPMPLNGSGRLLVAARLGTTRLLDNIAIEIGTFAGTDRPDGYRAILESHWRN
row,SMILES,inhibition
1,COC(=O)c1[nH]c2cc(OC)ccc2c1NC(=O)CCN1CCCCC1,1% (inactive)
2,CCOC(=O)C(NC(=O)CC)(Nc1ccc(S(=O)(=O)Nc2onc(C)c2C)cc1)C(F)(F)F (stereo not drawn),0% (inactive)
3,COc1ccc(-n2c(Cc3cccn3C)nnc2SCC(=O)Nc2cccc(Cl)c2)cc1,2% (inactive)
4,CC1(C)OC(=O)N(c2cccnc2)C1(C)O (stereo not drawn),3% (inactive)
5,CCOCCCNCC(=O)N1CCN(S(=O)(=O)c2ccc(C)cc2)CC1,0% (inactive)
6,O=C(Nc1ccc(N2CCOCC2)cc1)c1cccc(S(=O)(=O)N2CCCC2)c1,0% (inactive)
7,Cn1cc(Cl)c(C(=O)NC2CCCC2)n1,6% (inactive)
8,CC1=C(C#N)C(c2ccc3ncccc3c2)C(C#N)=C(C)N1,4% (inactive)
9,Nc1cc(=O)[nH]c(SCC(=O)Nc2ccc(Br)cc2)n1,2% (inactive)
10,O=C(Nc1ccon1)c1cccc(S(=O)(=O)N2CCCC2)c1,2% (inactive)
11,C/C=C(\C)c1nnc(NC(=O)OCC)s1,0% (inactive)
12,COC(=O)c1sc2ccccc2c1NC(=O)c1cccs1,2% (inactive)
13,COC(=O)Nc1nc2c(C)cccc2s1,0% (inactive)
14,COc1ccc2nc(SCC(=O)NC(C)C)[nH]c2c1,0% (inactive)
15,Cc1ccc(O)c(C(=O)c2cc(C#N)c(=O)n(CC3CCCO3)c2)c1 (stereo not drawn),8% (inactive)
16,CCCCOc1ccccc1C(=O)NCCCC(=O)O,0% (inactive)
17,C=CCSC1=C(C#N)C(c2ccccc2OCC)CC(=O)N1 (stereo not drawn),0% (inactive)
18,CCCCCOc1ccc(C2NC(=O)NC2=O)cc1 (stereo not drawn),0% (inactive)
19,CC1CCN(CCn2c(=S)[nH]c3ncccc3c2=O)CC1,0% (inactive)
20,CC(=O)c1cccc(NC(=O)NCc2ccccn2)c1,2% (inactive)
21,CCOc1cc(-c2nc(-c3ccccc3OC)no2)cc(OCC)c1OCC,12% (inactive)
22,CC(C)(C)NC(=O)C(Cc1ccccc1)NS(=O)(=O)c1cccc2nsnc12 (stereo not drawn),0% (inactive)
23,COC(=O)Cn1c(CCS(=O)(=O)c2ccc(C)cc2)nc2ccccc21,1% (inactive)
